{"source": "PubChem BioAssay AID504465", "about": "(National Center for Advancing Translational Sciences (NCATS), 2011)", "note": "In all, about 2,100 compounds went through this assay and about 210 (10%) were called active. Inconclusive results (about 53%) are left out. Calls follow the shape of the dose curve; as a rule, active = well fitted inhibition curve with a large enough effect; inconclusive = small, poorly fitted or top-dose-only effect, or effect the other way; inactive = no such curve, though single readings can be large or run the other way. This is one part of the list. A call without a number means that no potency is given here. Potency is read from the fitted curve at half-maximal effect."}
{"assay": "IN Cell qHTS Assay for Inhibitors of the mTORC1 Signaling Pathway in MEF (Tsc2-/-, p53-/-) Cells: Sytravon; also: nearly all actives have a fitted effect of over 60% in size", "conditions": "phospho-rpS6 immunofluorescence, 24 h; series mostly up to 38.3 µM", "method_in_brief": "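Tsc2-/-, p53-/- MEFs (empty-vector) treated with compound 24 h at 37 degree Celsius, then fixed and stained for phospho-rpS6 Ser235/236 (Alexa-488) plus Hoechst. Reported as % positive cells, thresholds set against 7.5 nM rapamycin and DMSO wells.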"}
{"smiles": "CCCCN(C)CC(O)Cn1cc(/C=C/C(=O)c2ccc(Br)cc2)c2ccccc21", "note": "(stereo not given)", "Potency": "inactive"}
{"smiles": "Cc1ccc(S(=O)(=O)C2(C(=O)Nc3ccc(C(C)C)cc3)CC2)cc1", "Potency": "inactive"}
{"smiles": "CCCC(=O)Nc1cccc(-c2cn3c(C)csc3n2)c1", "Potency": "inactive"}
{"smiles": "CCC1CN(C(=O)NCc2cccc(OC)c2)c2cc(Cl)ccc2O1", "note": "(stereo not given)", "Potency": "inactive"}
{"smiles": "O=C(CSc1cn(CCNC(=O)c2ccccc2F)c2ccccc12)Nc1ccc(F)cc1", "Potency": "inactive"}
{"smiles": "O=C(CCS(=O)(=O)c1nc(-c2cccs2)cc(C(F)(F)F)n1)Nc1cc(Br)ccc1O", "Potency": "7.36 µM (active)"}
{"smiles": "CCN1CCN(c2cc(C)c3cc(NC(=O)/C=C/c4ccc(C)cc4)ccc3n2)CC1", "Potency": "5.21 µM (active)"}
{"smiles": "CCc1ccc(NC(=O)c2cc(S(=O)(=O)NC3CCCC3)ccc2F)cc1", "Potency": "inactive"}
{"smiles": "COc1cc(C(=O)n2nc(C)c(Sc3ccc(Cl)cc3)c2C)cc(OC)c1OC", "Potency": "11.7 µM (active)"}
{"smiles": "COc1ccc(Nc2c3c(nc4ccc(NC(=O)/C=C/c5cc(OC)c(OC)c(OC)c5)cc24)CCCC3)cc1OC", "Potency": "1.47 µM (active)"}
{"smiles": "O=c1ccc(-c2ccccc2)nn1Cc1ccc(F)cc1Cl", "Potency": "inactive"}
{"smiles": "Cc1cc(C)cc(OCC(=O)Nc2ccc(-c3nc4ncccc4o3)cc2C)c1", "Potency": "inactive"}
{"smiles": "CCOc1ccc(CNCc2c(C(=O)O)n(Cc3ccccc3C)c3cc(OC)ccc23)cc1OC", "Potency": "inactive"}
{"smiles": "CCOCc1cc(CN2CCN(c3cccc(C(F)(F)F)c3)CC2)c(O)c2ncccc12", "Potency": "inactive"}
{"smiles": "Cc1cccc(CS(=O)(=O)c2ncc(Cl)c(C(=O)NCc3ccccc3)n2)c1", "Potency": "18.5 µM (active)"}
{"smiles": "CCOc1cc(C2C(C(=O)OC)=C(C)NC3=C2C(=O)c2ccccc23)cc(Br)c1OCC", "note": "(stereo not given)", "Potency": "inactive"}
{"smiles": "O=c1c2ccccc2n(Cc2cccc(F)c2)c(=O)n1Cc1ccccc1Cl", "Potency": "inactive"}
{"smiles": "CCOc1cc(CNCCSc2nnnn2-c2ccccc2)ccc1OC", "Potency": "inactive"}
{"smiles": "Brc1ccc(Nc2c3c(nc4nncn24)CCC3)cc1", "Potency": "10.4 µM (active)"}
{"smiles": "Cc1oc2ccc(O)c(CN3CCC(C)CC3)c2c1C(=O)Nc1ccccc1", "Potency": "5.21 µM (active)"}
{"smiles": "Cc1ccccc1-c1nc(SCC(=O)N(C)c2ccccc2)c2c(=O)n(C)c(=O)n(C)c2n1", "Potency": "inactive"}
{"smiles": "Cc1ccc(N=C2NC(=O)CC(C(=O)Nc3cc(C(F)(F)F)ccc3Cl)S2)cc1", "note": "(stereo not given)", "Potency": "inactive"}
{"smiles": "O=C(Cn1cc(SCc2ccc(Cl)cc2)c2ccccc21)N1CCCC1", "Potency": "inactive"}
{"smiles": "Cc1cc(C)c(NC(=O)c2sc3nc(C)cc(C)c3c2NC(=O)c2ccccc2)c(C)c1", "Potency": "inactive"}
{"smiles": "O=C(Cn1cc(S(=O)(=O)Cc2cccc(Cl)c2)c2ccccc21)Nc1ccccc1C(F)(F)F", "Potency": "inactive"}
{"smiles": "CCC(C)NC(=O)c1cc(Sc2cccc(Cl)c2)nc2ccccc12", "note": "(stereo not given)", "Potency": "inactive"}
{"smiles": "CC1CCCCN1S(=O)(=O)c1ccc(C(=O)Nc2sc3c(c2C(N)=O)CC(C)(C)NC3(C)C)cc1", "note": "(stereo not given)", "Potency": "inactive"}
{"smiles": "Nc1cc(=O)nc(SCC(=O)Nc2ccc(F)cc2)n1-c1ccc(Cl)cc1", "Potency": "inactive"}
{"smiles": "COc1ccc(C)cc1NC(=O)c1oc2ccc(S(=O)(=O)N3CCC4(CC3)OCCO4)cc2c1C", "Potency": "inactive"}
{"smiles": "Cc1cc(=O)n2nc(N3CCC(C(=O)NCc4ccc(Cl)cc4)CC3)sc2n1", "Potency": "inactive"}
{"smiles": "CCc1ccc2oc(C(=O)N(Cc3cccc(Cl)c3)Cc3ccco3)c(C)c2c1", "Potency": "inactive"}
{"smiles": "CC1=C(c2ccc(C)c(C)c2)S(=O)(=O)N(Cc2ccc(C(=O)Nc3cc(F)ccc3F)cc2)C1=O", "Potency": "inactive"}
{"smiles": "CC(C)Oc1cccc(C2CC(=O)Nc3cc4c(cc32)OCO4)c1", "note": "(stereo not given)", "Potency": "inactive"}
{"smiles": "Cc1ccc(-c2nc(S(=O)(=O)c3ccc(C)cc3)c(N3CCN(c4ccccc4)CC3)o2)cc1", "Potency": "inactive"}
{"smiles": "Cc1cccc(N2CCN(c3ncnc4c3nc3n4CCCCC3)CC2C)c1", "note": "(stereo not given)", "Potency": "14.7 µM (active)"}
{"smiles": "Cc1ccc2nc3sc(C(=O)Nc4ccc(F)cc4)cc3cc2c1", "Potency": "2.33 µM (active)"}
{"smiles": "CCOC(=O)c1cccc(NC(=O)c2cc3sccc3n2Cc2ccc(Cl)cc2)c1", "Potency": "inactive"}
{"smiles": "COc1ccc(-c2n[nH]c3c2C(c2ccc(O)cc2)N(c2ccc(Br)cc2)C3=O)cc1", "note": "(stereo not given)", "Potency": "11.7 µM (active)"}
{"smiles": "COc1ccccc1Cc1nc2ccccc2nc1SCC(=O)N1CCCCC1", "Potency": "inactive"}
{"smiles": "Cc1ccccc1OCCn1c(=N)n(C(C)C)c2ccccc21", "Potency": "9.27 µM (active)"}
{"smiles": "Cc1ccc(NC(=O)/C=C\\C(=O)N(c2ccc(C(C)C)cc2)C(C(=O)NCc2ccco2)c2ccc(F)cc2)cc1", "note": "(stereo not given)", "Potency": "inactive"}
{"smiles": "Cc1ccc2c(CNCCc3ccc(Cl)cc3)c(C(=O)O)n(Cc3ccc(F)cc3)c2c1", "Potency": "inactive"}
{"smiles": "Cc1ccc(-c2noc(-c3ccccc3NC(=O)C3CC(=O)N(c4cccc(C)c4)C3)n2)cc1", "note": "(stereo not given)", "Potency": "inactive"}
{"smiles": "CCCN(CCC)CCCNC(=O)C1CCN(c2nc3ccc(CC)cc3s2)CC1", "Potency": "6.56 µM (active)"}
{"smiles": "CCCCc1ccc(C(=O)Nc2ccc3nc(N4CCN(CC)CC4)cc(C)c3c2)cc1", "Potency": "2.61 µM (active)"}
{"smiles": "O=S(=O)(c1ccc(Cl)cc1)c1nc(-c2ccco2)oc1SCc1ccccc1F", "Potency": "inactive"}
{"smiles": "CC1=C(C(=O)Nc2ccccc2C)C(c2cccs2)n2nc(SCc3ccccc3)nc2N1", "note": "(stereo not given)", "Potency": "inactive"}
{"smiles": "CCC(C)S(=O)(=O)c1oc(-c2ccc(F)cc2)nc1S(=O)(=O)c1ccc(F)cc1", "note": "(stereo not given)", "Potency": "1.04 µM (active)"}
{"smiles": "Cc1ccc(-n2c(SCC(=O)Nc3cccc(Cl)c3)nc3n[nH]c(C)c3c2=N)cc1", "Potency": "inactive"}
{"smiles": "O=C(Nc1cccc(C(=O)N2CCN(c3ccc(Cl)cc3)CC2)c1)c1nsc2ccccc12", "Potency": "inactive"}
{"smiles": "FC(F)(F)c1ccc(C2=Nc3ccccc3NC(c3cccs3)=N2)cc1", "Potency": "inactive"}
{"smiles": "COc1cccc(CNC(=O)CCn2cccn2)c1", "Potency": "inactive"}
{"smiles": "COc1ccc(N2CCN(C(=O)CSCc3ccc(C)cc3)CC2)cc1", "Potency": "inactive"}
{"smiles": "COc1ccccc1N1CCN(C(=O)c2ccc3c(c2)CCN3S(=O)(=O)c2ccccc2)CC1", "Potency": "inactive"}
{"smiles": "COc1ccccc1NC(=O)c1c(NCc2ccc(C)o2)sc2c1CCCCC2", "Potency": "inactive"}
{"smiles": "CC(=O)Nc1cccc(NC(=O)C(=O)NCCc2sc(-c3ccccc3)nc2C)c1", "Potency": "2.33 µM (active)"}
{"smiles": "COc1ccc(NC(=O)c2c(NCc3ccc(C)o3)sc3c2CCC(C)C3)cc1", "note": "(stereo not given)", "Potency": "inactive"}
{"smiles": "CCc1ccc(NS(=O)(=O)c2ccc3[nH]c4c(c3c2)CCCCCC4)cc1", "Potency": "inactive"}
{"smiles": "CC1CCc2nc3ncn(CC(=O)Nc4cccc(C#N)c4)c(=O)c3cc2C1", "note": "(stereo not given)", "Potency": "inactive"}
{"smiles": "Cc1ccc(NC(=O)Cc2coc3ccc(C(C)C)cc23)cc1Cl", "Potency": "inactive"}
{"smiles": "CCOc1ccc(CCNC(=O)c2cc3c(-c4ccccc4F)nn(C)c3s2)cc1", "Potency": "inactive"}
{"smiles": "Cc1ccc(CNc2nc3c(c(=O)n(C)c(=O)n3C)n2Cc2ccc(Cl)cc2)cc1", "Potency": "inactive"}
{"smiles": "COC(=O)c1c(NC(=O)c2ccc(S(=O)(=O)N3CCC(C)CC3)cc2)sc2c1CCN(C)C2", "Potency": "inactive"}
{"smiles": "COc1cccc(-n2ccnc2SCC(=O)Nc2nc3ccc(C)cc3s2)c1", "Potency": "inactive"}
{"smiles": "O=C(Nc1ccc(Cl)cc1F)c1cc(S(=O)(=O)NC2CCCCCC2)ccc1F", "Potency": "inactive"}
{"smiles": "Nc1c(C(=O)Nc2ccccc2F)sc2nc3c(cc12)CCCCCC3", "Potency": "inactive"}
{"smiles": "COc1cc2c(cc1OC)n(CC(=O)Nc1ccc(C)cc1C)c(=O)n1nc(-c3ccccc3)nc21", "Potency": "inactive"}
{"smiles": "Cc1cccc(N2CCN(C(=O)Cn3nc(Cc4cccnc4)c4ccccc4c3=O)CC2)c1C", "Potency": "inactive"}
{"smiles": "O=C(Nc1ccc(Cl)cc1)C1CCC(CNS(=O)(=O)c2ccc(Br)s2)CC1", "note": "(stereo not given)", "Potency": "inactive"}
{"smiles": "COc1ccc(-n2ncc(C(=O)N3CCN(C4CCCCC4)CC3)c2C2CCN(C(=O)OC(C)(C)C)CC2)cc1", "Potency": "inactive"}
{"smiles": "Cc1ccc(F)cc1NC(=O)CSc1nc(-c2cccs2)cc(C(F)(F)F)n1", "Potency": "11.7 µM (active)"}
{"smiles": "Cc1cc(C)c(NC(=O)Cn2c(=O)n(CCC(=O)NCc3ccc4c(c3)OCO4)c(=O)c3ccccc32)c(C)c1", "Potency": "inactive"}
{"smiles": "O=C(COc1ccc2oc3c(c2c1)CCCC3)Nc1cccc(Br)c1", "Potency": "inactive"}
{"smiles": "Brc1ccc(CNCCCSc2nnnn2-c2ccccc2)cc1", "Potency": "inactive"}
{"smiles": "O=C(CCn1cnc2onc(-c3ccc(F)cc3)c2c1=O)Nc1ccc(F)c(Cl)c1", "Potency": "inactive"}
{"smiles": "O=C(NCc1ccccc1Cl)c1cnc(N2CCCCC2)c2ccccc12", "Potency": "inactive"}
{"smiles": "COc1ccc(Cn2c(C(=O)O)c(CNCC(C)c3ccccc3)c3ccc(OC)cc32)cc1", "note": "(stereo not given)", "Potency": "inactive"}
{"smiles": "Cc1cc(C)c2c(=O)cc(CSCC(=O)Nc3nnc(C)s3)[nH]c2c1", "Potency": "inactive"}
{"smiles": "CCc1ccc(NC(=O)CSc2nc3n[nH]c(C)c3c(=N)n2-c2ccc(C)cc2)cc1", "Potency": "inactive"}
{"smiles": "Cc1sc2ncn(CC(=O)N3CCN(c4ccc(Cl)cc4)CC3)c(=O)c2c1S(=O)(=O)N1CCN(c2ncccn2)CC1", "Potency": "inactive"}
{"smiles": "COc1ccc(C)cc1NC(=O)c1cc(S(=O)(=O)NC2CCCCCC2)ccc1F", "Potency": "inactive"}
{"smiles": "COc1cccc(NC(=O)CSc2c3c(nc4ccccc24)CCCC3)c1", "Potency": "inactive"}
{"smiles": "CCS(=O)(=O)N1CC(=O)N(c2ccc(Cl)cc2C)C(C)(C(=O)NC2CCCCC2)C1", "note": "(stereo not given)", "Potency": "inactive"}
{"smiles": "CCOC(=O)c1c(C)oc2ncnc(N3CCN(c4cccc(Cl)c4)CC3)c12", "Potency": "inactive"}
{"smiles": "CCOC(=O)c1cnc2ccc(C)cc2c1Nc1ccc(OCc2ccccc2Cl)cc1", "Potency": "inactive"}
{"smiles": "Cc1ccc(CNC(=O)Cn2c(SCC(=O)Nc3ccc(F)cc3)nc3ccccc32)cc1", "Potency": "5.21 µM (active)"}
{"smiles": "Cc1cc(C)c2c(NC(=O)c3ccccc3Cl)c(C(=O)Nc3ccc(C)c(C)c3)sc2n1", "Potency": "1.65 µM (active)"}
{"smiles": "CC(C)c1ccc(NC(=O)CSC2=Nc3ccccc3C3=NC(CCC(=O)NCc4ccc(F)cc4)C(=O)N23)cc1", "note": "(stereo not given)", "Potency": "inactive"}
{"smiles": "CCS(=O)(=O)c1oc(-c2ccc(F)cc2)nc1S(=O)(=O)c1ccccc1", "Potency": "0.208 µM (active)"}
{"smiles": "COc1ccccc1C1C(C(=O)Nc2ccccc2)=C(C)Nc2nc(-c3ccccc3)nn21", "note": "(stereo not given)", "Potency": "inactive"}
{"smiles": "CCC(C(=O)Nc1ccc(C)c(Cl)c1)n1c(=O)c(-c2ccccc2NC(C)=O)nc2ccccc21", "note": "(stereo not given)", "Potency": "inactive"}
{"smiles": "Cc1nnc(NC(=O)CSCc2cc(=O)c3ccccc3[nH]2)s1", "Potency": "inactive"}
{"smiles": "Cc1ccc(C)c(CN2C(=O)c3ccccc3S(=O)(=O)c3ccc(C(=O)NCCCN4CCCC(C)C4)cc32)c1", "note": "(stereo not given)", "Potency": "5.21 µM (active)"}
{"smiles": "Cc1cc(C)c2c(=O)c3c(oc2c1)C(=O)N(Cc1ccc(F)cc1)C3c1cccc(O)c1", "note": "(stereo not given)", "Potency": "inactive"}
{"smiles": "COc1ccc2nc(NC(=O)c3nc(S(=O)(=O)Cc4ccccc4)ncc3Cl)sc2c1", "Potency": "5.85 µM (active)"}
{"smiles": "CCCN(Cc1cccs1)C(=O)Nc1ccccc1C", "Potency": "inactive"}
{"smiles": "CCOC(=O)c1c(NC(=O)c2ccc(S(=O)(=O)N3CCC(C)CC3)cc2)sc2c1CCN(C(C)C)C2", "Potency": "inactive"}
{"smiles": "CCCN1C(=O)C(Cc2nc3ccccc3c(=O)n2CC)c2ccccc21", "note": "(stereo not given)", "Potency": "inactive"}
{"smiles": "CCCOc1ccc(Oc2nc(NCC(C)C)nc(N(C)C)n2)nn1", "Potency": "inactive"}
{"smiles": "COC(=O)c1cc(C)nc2c1c(=O)nc(SCc1ccccc1Cl)n2C1CC1", "Potency": "inactive"}
